Experimental data taken from PubChem BioAssay (NCATS).
Results filed as inconclusive are left out. Activity calls are given as the source filed them. Unless noted, calls follow the shape of the dose curve; as a rule, active = well fitted curve in the direction sought with a large enough effect; inconclusive = small, poorly fitted or top-dose-only effect, or effect the other way, or another doubt; inactive = no such curve, though single readings can be large or run the other way.

Assay: Inducers of the Endoplasmic Reticulum Stress Response (ERSR) in human glioma: Validation (AID 504836); also: 0% is about no effect
Conditions: human glioma cells, ER stress response reporter; series mostly up to 38.3 µM; activation: at the top concentration
Outline: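 Stably transfected U87-MG human glioma cells carrying a GRP78-based luminescent sensor were seeded at 1000 cells/well, pin-dosed with compounds and incubated 16 h. Luciferase reagent was then added, and end-point luminescence was read after 10 min at room temperature.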

Row | SMILES | activation | outcome
1 | CC[N+](CC)(CC)CC(=O)Nc1c(C)cccc1C | 0.342% (inactive) | 
2 | C/C(=C\c1ccc(C(=O)O)cc1)c1ccc2c(c1)C(C)(C)CCC2(C)C | -2.11% (inactive) | 
3 | CN1CCc2ccccc2Cc2[nH]c3ccccc3c2CC1 | -1.1% (inactive) | 
4 | COc1ccccc1N1CCN(CCN2C(=O)CC3(CCCC3)CC2=O)CC1 | -3.42% (inactive) | 
5 | N=C(N)c1ccc(N)cc1 | -3.07% (inactive) | 
6 | O=C(c1cc(O)c(O)c([N+](=O)[O-])c1)c1ccccc1F | -1.13% (inactive) | 
7 | NCCNS(=O)(=O)c1cccc2c(Cl)cccc12 | -4.72% (inactive) | 
8 | CC(=O)N[C@@H](Cc1c[nH]c2ccccc12)C(=O)OCc1cc(C(F)(F)F)cc(C(F)(F)F)c1 | -0.456% (inactive) | 
9 | CSC(=N)N | 1.91% (inactive) | 
10 | Cn1c(=O)c2[nH]c(-c3ccc(S(=O)(=O)O)cc3)nc2n(C)c1=O | -3.67% (inactive) | 
11 | O=C(O)[C@@H]1C[C@@H](C(=O)O)N1 | -1.14% (inactive) | 
12 | c1ccc(-c2ccccn2)nc1 | -1.04% (inactive) | 
13 | COc1ccc2c(c1)c(CC(=O)O)c(C)n2C(=O)c1ccccc1 | -2.86% (inactive) | 
14 | COc1cc2c(CCNC(C)=O)c[nH]c2cc1Cl | -2.15% (inactive) | 
15 | COc1cc2c(CCNC(C)=O)c[nH]c2cc1O | -4.46% (inactive) | 
16 | C[C@H](O)C(=O)C1=Nc2c(nc(N)[nH]c2=O)NC1 | 0.478% (inactive) | 
17 | NC(=O)C(=O)O | -1.61% (inactive) | 
18 | O=C(O)c1ccccc1Nc1cccc(OCc2ccc3ccccc3n2)c1 | 0.36% (inactive) | 
19 | O=c1ccc2c(OCCCCc3ccccc3)c3ccoc3cc2o1 | -2.42% (inactive) | 
20 | C[C@@H]1C(=O)NC2=Nc3cccc(Cl)c3CN21 | -1.92% (inactive) | 

Row | SMILES | activation | outcome
21 | O=C(O)C1=CCCNC1 | -0.824% (inactive) | 
22 | O=C(O)c1ccccc1Nc1ccccc1 | -1.22% (inactive) | 
23 | CNCCNS(=O)(=O)c1cccc2cnccc12 | -5% (inactive) | 
24 | CC(C)NC[C@H](O)c1ccc(O)c(O)c1 |  | inactive
25 | NC(N)=NC(N)=Nc1cccc(Cl)c1 | -1.6% (inactive) | 
26 | CCCn1c(=O)c2[nH]c(C3CCCC3)nc2n(CCC)c1=O | -3.81% (inactive) | 
27 | O=C(O)c1cc(=O)c2ccccc2[nH]1 | -3.54% (inactive) | 
28 | COc1ccc(C(=O)NCc2cccnc2)cc1C(=O)NCc1cccnc1 | -2.63% (inactive) | 
29 | CC1(C)CCC2=C(O1)c1ccccc1C(=O)C2=O | -11.6% (inactive) | 
30 | COc1cc(/C=C(\C#N)C(=O)c2ccc(O)c(O)c2)cc(I)c1O | -4.44% (inactive) | 
31 | O=C(O)CC[C@@H](C(=O)O)N1C(=O)c2ccccc2C1=O | -1.62% (inactive) | 
32 | O=c1[nH]c(=O)c2nc3ccccc3nc2[nH]1 | -1.03% (inactive) | 
33 | CN(C)c1nc(N)c(C(=O)N=C(N)N)nc1Cl | -2.62% (inactive) | 
34 | COCc1nc2c([nH]1)c(=O)n(C)c(=O)n2CC(C)C | -1.16% (inactive) | 
35 | Oc1ccc(Cn2cc[nH]c2=S)cc1 | -0.79% (inactive) | 
36 | N=c1c[n+](N2CCOCC2)[n-]o1 | -3.09% (inactive) | 
37 | c1ccc2nc(C3=NCCN3)ccc2c1 | -1.89% (inactive) | 
38 | O=[N+]([O-])c1cccc2cn[nH]c12 | -1.38% (inactive) | 
39 | CCCCN1CCC(n2c(=O)[nH]c3ccccc32)CC1 | -3.2% (inactive) | 
40 | NC1(C(=O)O)CC1 | -1.7% (inactive) | 

Assay: qHTS for Inhibitors of the Functional Ribonucleoprotein Complex (vRNP) of Lassa (LASV) Arenavirus: LASV Primary Screen - GLuc reporter signal (AID 1347082; calls by dose curve; tested in HEK293 reporter line; also: % is scaled to controls: 0 for no effect and ±100 for the full control effect; nearly all actives have a fitted effect of over 60% in size)
Conditions: LASV minigenome vRNP, Gaussia luciferase reporter; series mostly up to 57.5 µM; activity change, negative = inhibition: at the top concentration

Row | SMILES | activity change, negative = inhibition | Potency
41 | CC[N+](CC)(CC)CC(=O)Nc1c(C)cccc1C | -9.04% (inactive) | 
42 | C/C(=C\c1ccc(C(=O)O)cc1)c1ccc2c(c1)C(C)(C)CCC2(C)C | -1.48% (inactive) | 
43 | CN1CCc2ccccc2Cc2[nH]c3ccccc3c2CC1 | 1.47% (inactive) | 
44 | COc1ccccc1N1CCN(CCN2C(=O)CC3(CCCC3)CC2=O)CC1 | 3.97% (inactive) | 
45 | N=C(N)c1ccc(N)cc1 | 2.12% (inactive) | 
46 | O=C(c1cc(O)c(O)c([N+](=O)[O-])c1)c1ccccc1F | -9.12% (inactive) | 
47 | NCCNS(=O)(=O)c1cccc2c(Cl)cccc12 | -25.6% (inactive) | 
48 | CC(=O)N[C@@H](Cc1c[nH]c2ccccc12)C(=O)OCc1cc(C(F)(F)F)cc(C(F)(F)F)c1 | 10.3% (inactive) | 
49 | CSC(=N)N | -0.268% (inactive) | 
50 | Cn1c(=O)c2[nH]c(-c3ccc(S(=O)(=O)O)cc3)nc2n(C)c1=O | -8.88% (inactive) | 
51 | O=C(O)[C@@H]1C[C@@H](C(=O)O)N1 | -2.08% (inactive) | 
52 | c1ccc(-c2ccccn2)nc1 | 21.5% (inactive) | 
53 | COc1ccc2c(c1)c(CC(=O)O)c(C)n2C(=O)c1ccccc1 | 4.99% (inactive) | 
54 | COc1cc2c(CCNC(C)=O)c[nH]c2cc1Cl | -6.95% (inactive) | 
55 | COc1cc2c(CCNC(C)=O)c[nH]c2cc1O |  | inactive
56 | C[C@H](O)C(=O)C1=Nc2c(nc(N)[nH]c2=O)NC1 |  | inactive
57 | NC(=O)C(=O)O | -1.97% (inactive) | 
58 | O=C(O)c1ccccc1Nc1cccc(OCc2ccc3ccccc3n2)c1 | 1.16% (inactive) | 
59 | O=c1ccc2c(OCCCCc3ccccc3)c3ccoc3cc2o1 | -0.927% (inactive) | 
60 | C[C@@H]1C(=O)NC2=Nc3cccc(Cl)c3CN21 | -26.1% (inactive) | 

Row | SMILES | activity change, negative = inhibition | Potency
61 | O=C(O)C1=CCCNC1 |  | inactive
62 | O=C(O)c1ccccc1Nc1ccccc1 | 1.94% (inactive) | 
63 | CNCCNS(=O)(=O)c1cccc2cnccc12 | -1.76% (inactive) | 
64 | CC(C)NC[C@H](O)c1ccc(O)c(O)c1 |  | inactive
65 | NC(N)=NC(N)=Nc1cccc(Cl)c1 | 3.28% (inactive) | 
66 | CCCn1c(=O)c2[nH]c(C3CCCC3)nc2n(CCC)c1=O | 13.1% (inactive) | 
67 | O=C(O)c1cc(=O)c2ccccc2[nH]1 |  | inactive
68 | COc1ccc(C(=O)NCc2cccnc2)cc1C(=O)NCc1cccnc1 | 2.61% (inactive) | 
69 | CC1(C)CCC2=C(O1)c1ccccc1C(=O)C2=O |  | inactive
70 | COc1cc(/C=C(\C#N)C(=O)c2ccc(O)c(O)c2)cc(I)c1O | 12.1% (inactive) | 
71 | O=C(O)CC[C@@H](C(=O)O)N1C(=O)c2ccccc2C1=O | -1.09% (inactive) | 
72 | O=c1[nH]c(=O)c2nc3ccccc3nc2[nH]1 | -9.34% (inactive) | 
73 | CN(C)c1nc(N)c(C(=O)N=C(N)N)nc1Cl | 4.49% (inactive) | 
74 | COCc1nc2c([nH]1)c(=O)n(C)c(=O)n2CC(C)C | -1.26% (inactive) | 
75 | Oc1ccc(Cn2cc[nH]c2=S)cc1 | 4.96% (inactive) | 
76 | N=c1c[n+](N2CCOCC2)[n-]o1 | -6.8% (inactive) | 
77 | c1ccc2nc(C3=NCCN3)ccc2c1 | -3.66% (inactive) | 
78 | O=[N+]([O-])c1cccc2cn[nH]c12 | -1.41% (inactive) | 
79 | CCCCN1CCC(n2c(=O)[nH]c3ccccc32)CC1 | -0.269% (inactive) | 
80 | NC1(C(=O)O)CC1 |  | inactive
